A selection: hits, their analogues and other compounds. The true share with any hit is near 3.9%.
ATXN2 expr inh = Primary qHTS for Inhibitors of ATXN expression | HEK-293 ATXN2-luciferase reporter, luminescence, 24 h | Potency, µM (series often up to 57 µM), for the others: at the highest dose activity change, negative = inhibition, most hits filed as inhibitors | hit rate 0.72% among 360,000 | AID 1745845, 2022; note: % is set by controls: 0 for no effect and ±100 for the full control effect; nearly all actives have a fitted effect of over 55% in size
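qHTS (up to 57 uM final) was run with 24 h compound exposure of reporter cells at 37 °C. Each well was multiplexed: SteadyGlo luminescence measured ATXN2-luciferase expression after a fluorogenic Gly-Phe-AFC viability readout (25 uM final).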
HT1080 IDH1KD tx = qHTS for induction of synthetic lethality in tumor cells producing 2HG: qHTS for the HT-1080-IDH1KD cell line | Potency, µM (highest dose often 46.1 µM), inactives show at the highest dose activity, negative = toxicity, actives largely listed as cytotoxic | hit rate 2% among 360,000 | HT-1080 IDH1 knockdown viability, ATP luminescence, 48 h;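 note: 0% = DMSO wells and -100% = cell-free medium wells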
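Cytotoxicity counter-line: IDH1KD HT-1080, 48 h, CellTiter-Glo. Curves classed by r2, magnitude and activity.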
ATXN viability = Viability Counterscreen for Primary qHTS for Inhibitors of ATXN expression. hit rate 0.49% among 400,000. S2 cells (HEK-293 line with an ATXN2-luciferase reporter) viability, CellTiter-Fluor protease fluorescence, 24 h. Potency, µM (titrated, usually from 56.7 µM), usual class: cytotoxic; note: nearly all actives have a fitted effect of over 40% in size
HT1080-NT tox = qHTS for induction of synthetic lethality in tumor cells producing 2HG: qHTS for the HT-1080-NT fibrosarcoma cell line; HT-1080-NT fibrosarcoma viability, CellTiter-Glo ATP luminescence, 48 h; Potency, µM (series often up to 46.1 µM), for the others: at the highest dose activity, negative = less viability, actives largely listed as cytotoxic; hit rate 1.6% among 360,000; AID 686970, 2013;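 note: NT is the 2HG producing partner of a matched IDH1 knockdown line; 0% = DMSO-treated cells and -100% = media-only wells without cells; nearly all actives have a fitted effect of over 55% in size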
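Viability by CellTiter-Glo luminescence after 48 h compound exposure at 37C of HT-1080-NT cells (750/well, RPMI, 5% FBS). % activity scaled between DMSO wells and medium-only wells, then curve-fitted and categorized by curve class.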
TGFb SMAD3 inh = qHTS for Inhibitors of TGF-b; hit rate 1.2% among 410,000; HepG2 CAGA-GFP TGF-b/SMAD3 reporter, GFP fluorescence, 18 h; TGF-beta stimulated, 500 pg/mL final; AID 588855, 2011; Potency, µM (doses to about 46.1 µM), for the others: top-dose activity, negative = inhibition, hits mostly inhibitors; note: % is set by controls: 0 for no effect and ±100 for the full control effect; nearly all actives have a fitted effect of over 65% in size
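Inhibition of TGF-beta-driven CAGA-GFP reporter expression in HEPG2 cells is measured by cellular GFP fluorescence after 18 h stimulation with 500 pg/mL recombinant TGF-beta in 1% FBS medium at 37 degrees C.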
HepG2 tox = qHTS for Inhibitors of TGF-b: Cytotox Counterscreen; hit rate 0.76% among 410,000; HepG2 CAGA-GFP viability, ATP luminescence, 18 h; AID 588856, 2011; Potency, µM (series often up to 46.1 µM), for inactives: top-dose activity change, negative = cytotoxicity, usual class: cytotoxic
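CellTiter-Glo luminescence gave cytotoxicity after 18 hours at 37 degrees C. The cells were HepG2 CAGA-GFP in 1% FBS DMEM, stimulated with 500 pg/mL TGF-beta after compound addition. %Activity was normalised to no-cell wells (complete cell-killing) and DMSO (no toxicity), and curves were fitted and classified.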
An asterisk follows results filed as active; i = inactive; ? = inconclusive; nt = no result given. Calls come from the whole dose curve; as a rule, active = well fitted curve in the direction sought with a large enough effect; inconclusive = small, poorly fitted or top-dose-only effect, or another doubt; inactive = no such curve, though single readings can be large; an effect the other way counts as inactive or inconclusive. Potency is the fitted concentration of half-maximal effect.

SMILES	ATXN2 expr inh	HT1080 IDH1KD tx	ATXN viability	HT1080-NT tox	TGFb SMAD3 inh	HepG2 tox
COc1cccc(/C=N/NC(=O)CNC(=O)C2COc3ccccc3O2)c1O (configuration not stated)	8.9µM*	?	i	?	-14%	-4%
O=C(NC(c1ccc(Cl)cc1)c1cnccn1)C1CCN(CCOc2ccc(F)cc2)CC1 (configuration not stated)	-14%	?	i	?	-2%	-37%
CCN(CC)C(=O)Cn1cc(SCC(=O)Nc2cccc(F)c2)c2ccccc21	5%	nt	?	nt	0%	-12%
Cc1nc(C)n(CC(=O)NCC2Cc3cc(-c4ccsc4)cc(Cl)c3O2)n1 (configuration not stated)	nt	nt	i	nt	nt	nt
CS(=O)(=O)c1ccc(Nc2nc(C(N)COCc3ccccc3)cs2)cc1 (configuration not stated)	6%	-8%	i	-14%	-34%	-2%
COc1cc(-c2c(C#N)c(N)nc3c2c(C)nn3-c2ccc(C)c(C)c2)cc(OC)c1OC	6%	11µM*	i	?	9%	-16%
CN(CC(=O)Nc1ccc(OC(F)(F)F)cc1)C1CCCCC1	-16%	-3%	i	-6%	-4%	-8%
CCOC(=O)C1=C(C)N(C)C(C)=C(C(=O)OCC)C1c1ccc(Cl)cc1	-16%	23µM*	i	?	?	-64%
COC(=O)c1cc2sc(C)cc2n1CC(=O)Nc1ccc(C)cc1Cl	8%	nt	i	nt	4%	-14%
O=C(N/N=C/c1ccc(O)c2ncccc12)c1cccc(Br)c1	?	18µM*	?	23µM*	13µM*	-55%
COc1ccc(-c2noc(CCC(=O)N(C)c3cc(Cl)ccc3OC)n2)cc1	-20%	nt	?	nt	-23%	-20%
COc1ccc(N/C(N)=N/c2nc(CSc3nnc(C)s3)cc(=O)[nH]2)cc1	-31%	2.6µM*	?	3.3µM*	-27%	-1%
CC1(C)CC(C(=O)N2CCOc3ccc(CN4CCN(Cc5ccccn5)CC4)cc3C2)CCO1 (configuration not stated)	nt	nt	i	nt	nt	nt
CC1CCCCC1n1c(=S)[nH]c2ccccc2c1=O (configuration not stated)	-6%	11µM*	i	13µM*	?	-66%
CCN(CC)c1ccc2cc(NC(=O)CCC(=O)O)c(=O)oc2c1	7.9µM*	0%	nt	-3%	12%	-27%
CC(C)c1ccc(S(=O)(=O)N2CCC(n3c(C(F)(F)F)nc4cccnc43)CC2)cc1	-5%	nt	i	nt	-1%	-1%
O=S(=O)(Nc1ccccc1)c1ccc(-c2cnc(C3CC3)o2)cc1	nt	?	i	?	?	-47%
CC(C)Cn1c(C(C)C)nc([N+](=O)[O-])c1S(=O)(=O)c1ccc(F)cc1	-25%	7.1µM*	?	3.5µM*	?	-44%
CCN1CCN(c2nc(Nc3cccc(OC)c3)nc(N)c2[N+](=O)[O-])CC1	nt	?	i	?	-3%	-10%
CCc1ccn2cc(-c3ccc4c(c3)OCO4)nc2c1	3.5µM*	13µM*	?	12µM*	-23%	-62%
COc1cc(NS(=O)(=O)c2ccc3[nH]c4c(c3c2)CCCCCC4)cc(OC)c1	?	nt	?	nt	13µM*	-103%
O=C(Cn1cnc([N+](=O)[O-])c1)Nc1cc(Oc2ccc(Cl)cc2Cl)cc([N+](=O)[O-])c1	?	?	i	21µM*	?	-113%
Cc1ccc(NC(=S)NNC(=O)CCn2cc(C)cn2)cc1	3%	6.3µM*	i	2.8µM*	0%	3%

High-throughput results as filed in PubChem.
